Assay results from PubChem BioAssay AID1159580 (chemical genetic matrix, 2015).
Values joined by “and” are separate entries in the source; they are usually repeats but may differ in a detail not shown here. Equal entries are not always repeated. Hit rate of the full screen: of about 5,500 compounds, about 2,000 (36%) were called active. Another 18% or so got no clear call; they are omitted. No stated cut-off is given here; in the data, active means normalized growth mostly below about 0.91 (no sharp cut-off); inconclusive means no clear call, values can overlap the other calls; inactive means mostly above about 0.92. This is one part of the list.

Test: chemical genetic growth profiling, strain panel (AID 1159580);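 further: tested at 20 µM; growth read once vehicle control cultures reached saturation at 30 °C; 1 = growth at the plate median or of vehicle wells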
Conditions: S. cerevisiae deletion strains, growth OD

Measured: normalized growth

CCOC(=O)C(C)(C)Oc1ccc(Cl)cc1
inactive: locus YAL013W, strain DEP1, stronger effect = lower value 1.01 and 0.989 | locus YAL021C, strain ccr4, stronger effect = lower value 0.996 | locus YAL026C, strain drs2, stronger effect = lower value 0.989 | locus YAL030W, strain snc1, stronger effect = lower value 0.976 | locus YAL040C, strain CLN3, stronger effect = lower value 0.985 | locus YBL061C, strain skt5, stronger effect = lower value 0.978 | locus YBR009C, strain hhf1, stronger effect = lower value 0.982 | locus YBR021W, strain FUR4, stronger effect = lower value 0.988 | locus YBR023C, strain chs3, stronger effect = lower value 0.985 | locus YBR171W, strain sec66, stronger effect = lower value 0.973 | locus YBR229C, strain ROT2, stronger effect = lower value 1.01 | locus YBR231C, strain swc5, stronger effect = lower value 0.977 | locus YBR279W, strain paf1, stronger effect = lower value 0.986 | locus YCL011C, strain gbp2, stronger effect = lower value 0.991 | locus YCL016C, strain dcc1, stronger effect = lower value 0.986 | locus YCL029C, strain bik1, stronger effect = lower value 1 | locus YCL061C, strain MRC1, stronger effect = lower value 0.98 | locus YCL069W, strain vba3, stronger effect = lower value 0.981 | locus YCR088W, strain abp1, stronger effect = lower value 0.984 | locus YDL005C, strain med2, stronger effect = lower value 0.972 | locus YDL035C, strain GPR1, stronger effect = lower value 1.01 | locus YDL040C, strain nat1, stronger effect = lower value 0.979 | locus YDL074C, strain BRE1, stronger effect = lower value 1.02 | locus YDL101C, strain DUN1, stronger effect = lower value 0.999 | locus YDL134C, strain PPH21, stronger effect = lower value 0.999 | locus YDL185W, strain tfp1, stronger effect = lower value 1.01 | locus YDL192W, strain arf1, stronger effect = lower value 1.01 | locus YDR001C, strain nth1, stronger effect = lower value 0.983 | locus YDR069C, strain doa4, stronger effect = lower value 0.984 | locus YDR101C, strain arx1, stronger effect = lower value 0.99 | locus YDR137W, strain rgp1, stronger effect = lower value 0.964 | locus YDR150W, strain NUM1, stronger effect = lower value 1 | locus YDR159W, strain sac3, stronger effect = lower value 0.945 | locus YDR162C, strain NBP2, stronger effect = lower value 1.01 | locus YDR195W, strain ref2 0.954 | locus YDR297W, strain sur2, stronger effect = lower value 0.982 | locus YDR318W, strain mcm21, stronger effect = lower value 1 | locus YDR334W, strain swr1, stronger effect = lower value 0.987 | locus YDR335W, strain msn5, stronger effect = lower value 0.986 | locus YDR388W, stronger effect = lower value 0.995 | locus YDR392W, strain spt3, stronger effect = lower value 0.87 | locus YDR502C, strain sam2, stronger effect = lower value 0.996 | locus YEL003W, strain gim4, stronger effect = lower value 0.992 | locus YEL037C, strain rad23, stronger effect = lower value 1.02 | locus YEL061C, strain CIN8 (second series), stronger effect = lower value 0.981 | locus YEL061C, strain CIN8, stronger effect = lower value 1.01 | locus YER002W, strain NOP16, stronger effect = lower value 0.998 | locus YER015W, strain faa2, stronger effect = lower value 0.971 | locus YER016W, strain bim1, stronger effect = lower value 0.984 | locus YER110C, stronger effect = lower value 0.992 | locus YER111C, strain swi4, stronger effect = lower value 0.985 | locus YER155C, strain BEM2 (second series), stronger effect = lower value 0.922 | locus YER155C, strain BEM2, stronger effect = lower value 1 | locus YER167W, strain BCK2, stronger effect = lower value 0.998 | locus YFR010W, strain ubp6, stronger effect = lower value 1.01 | locus YGL078C, strain dbp3, stronger effect = lower value 1.01 | locus YGL086W, strain mad1, stronger effect = lower value 1 | locus YGL167C, strain pmr1, stronger effect = lower value 0.975 | locus YGL173C, strain kem1, stronger effect = lower value 0.984 | locus YGL227W, strain vid30, stronger effect = lower value 0.975 | locus YGL240W, strain doc1, stronger effect = lower value 0.949 | locus YGL248W, strain PDE1, stronger effect = lower value 1.01 | locus YGL253W, strain hxk2, stronger effect = lower value 1 | locus YGR078C, strain PAC10, stronger effect = lower value 1.02 | locus YGR135W, strain pre9, stronger effect = lower value 1 | locus YGR252W, strain gcn5, stronger effect = lower value 0.993 | locus YHR013C, strain ard1, stronger effect = lower value 1.02 | locus YHR027C, strain rpn1, stronger effect = lower value 0.986 | locus YHR030C, strain SLT2, stronger effect = lower value 1.01 and 0.939 | locus YHR079C, strain IRE1 (second series), stronger effect = lower value 1 | locus YHR079C, strain IRE1, stronger effect = lower value 0.946 | locus YHR094C, strain hxt1, stronger effect = lower value 0.993 | locus YHR129C, strain ARP1, stronger effect = lower value 1 | locus YHR142W, strain chs7, stronger effect = lower value 0.993 | locus YHR200W, strain rpn10, stronger effect = lower value 1 | locus YIL066C, strain RNR3, stronger effect = lower value 1.01 | locus YIL073C, strain SPO22, stronger effect = lower value 1.02 | locus YIL125W, strain kgd1, stronger effect = lower value 0.998 | locus YIR030C, strain dcg1, stronger effect = lower value 0.994 | locus YJL092W, strain hpr5, stronger effect = lower value 0.978 | locus YJL095W, strain BCK1 (second series), stronger effect = lower value 0.985 | locus YJL095W, strain BCK1, stronger effect = lower value 0.986 and 0.943 | locus YJL115W, strain asf1, stronger effect = lower value 0.965 | locus YJL129C, strain trk1, stronger effect = lower value 0.973 | locus YJL134W, strain LCB3, stronger effect = lower value 1 | locus YJL154C, strain vps35, stronger effect = lower value 0.992 | locus YJL164C, strain tpk1, stronger effect = lower value 0.985 | locus YJL166W, strain qcr8, stronger effect = lower value 0.978 | locus YJL168C, strain set2, stronger effect = lower value 0.997 | locus YJL187C, strain SWE1 (second series), stronger effect = lower value 1.01 | locus YJL187C, strain SWE1, stronger effect = lower value 0.97 | locus YJR043C, strain POL32, stronger effect = lower value 1 | locus YJR066W, strain TOR1, stronger effect = lower value 0.943
